Rows were chosen to be rich in hits. Some 21% of all compounds tested hit in one or more screens of this group.
Gal4-VP16 FLuc: counter-screen for ROR gamma inhibitors: Gal4-VP16 reporter; Drosophila S2 Gal4-VP16 UAS-luciferase, luminescence, 20 h; AID 2546; Potency, µM (doses to about 53.6 µM), without a hit: at the highest dose activity, negative = inhibition, hits mostly inhibitors; 3.5% of 310,000 active;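 note: Gal4-VP16 expression switched on by copper sulfate through the metallothionein promoter; potency is the fitted concentration of half-maximal effect; nearly all actives have a fitted effect of over 50% in size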
ELG1 DNA repair: inhibitors of ELG1-dependent DNA repair in HEK293T cells. HEK293T ELG1-luciferase reporter, luminescence, 16 h; DNA damage induced by 5-fluorouridine. Potency, µM (top dose mostly 46.1 µM), for the others: at the highest dose activity change, negative = inhibition, hits mostly inhibitors. 2.3% of 330,000 active. AID 504467; note: potency is the fitted concentration of half-maximal effect; nearly all actives have a fitted effect of over 55% in size
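Overnight (16 hr) co-exposure of 2,000 cells/well to 5-fluorouridine and compound at 37 °C preceded detection. Luciferase was quantified via ONE-Glo luminescence; loss of signal denotes inhibition.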
IL-1B inflam inh: blocks inflammasome-driven IL-1 beta release; THP-1 LPS/ATP IL-1B secretion, AlphaLISA, 16 h; hits give low values; activity change, % at 57.5 µM; 4.7% of 360,000 active; AID 743279; in the data active = activity change below about -50%; inconclusive = mostly about -30% to -49%
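Secreted IL-1B measured by AlphaLISA bead assay after 16 h compound exposure of THP-1 cells; compounds (final up to 57.5 uM) added 1 h before LPS (250 ng/mL) and ATP (1.25 mM) stimulation; lower signal means less secretion.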
DT40 TDP1 CPT: DT40-hTDP1 cell growth loss with CPT; Potency, µM (top dose mostly 46.2 µM), for the others: at the top dose activity change, negative = growth inhibition, usual class: inhibitors; chicken DT40 Tdp1-/-;hTDP1 cells + 20 nM CPT, ATP luminescence, 48 h; AID 686979; 12% of 420,000 active; note: potency is the fitted concentration of half-maximal effect; nearly all actives have a fitted effect of over 55% in size
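Chicken DT40 Tdp1-/- cells complemented with human TDP1, 400 cells/well, exposed to compounds plus 20 nM camptothecin for at least 48 h at 37 C; viability read as ATP content by CellTiter-Glo luminescence.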
RORg inh: ROR gamma (mouse) transcription inhibition | P51450 | Drosophila S2 Gal4-RORgamma UAS-luciferase reporter, 20 h | Potency, µM (top dose mostly 53.6 µM), without a hit: at the highest dose activity change, negative = inhibition, most hits filed as inhibitors | 5.4% of 310,000 active | AID 2551; note: potency is the fitted concentration of half-maximal effect; nearly all actives have a fitted effect of over 60% in size
Target sequence (P51450 whole entry, looked up, the tested form may be a part): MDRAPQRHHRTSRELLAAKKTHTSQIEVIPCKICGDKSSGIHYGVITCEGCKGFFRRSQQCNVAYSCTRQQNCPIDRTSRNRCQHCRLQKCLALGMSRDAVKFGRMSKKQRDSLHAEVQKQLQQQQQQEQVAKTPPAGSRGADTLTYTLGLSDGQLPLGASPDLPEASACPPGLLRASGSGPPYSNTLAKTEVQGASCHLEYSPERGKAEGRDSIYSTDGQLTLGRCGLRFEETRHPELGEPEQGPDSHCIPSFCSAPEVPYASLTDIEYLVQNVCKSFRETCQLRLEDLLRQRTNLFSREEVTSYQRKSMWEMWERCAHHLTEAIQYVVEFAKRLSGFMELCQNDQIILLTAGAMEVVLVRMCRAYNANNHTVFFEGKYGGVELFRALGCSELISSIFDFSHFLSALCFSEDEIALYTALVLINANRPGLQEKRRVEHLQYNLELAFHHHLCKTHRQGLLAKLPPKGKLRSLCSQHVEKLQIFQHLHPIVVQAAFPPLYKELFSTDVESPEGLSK
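Drosophila S2 cells stably expressing Gal4-DBD/mouse RORγ fusion under metallothionein promoter plus UAS-luciferase; compound 1 h, then 700 uM CuSO4 induction for 20 h at ambient temperature; inhibition read as reduced luminescence.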
TDP1 cell noCPT: qHTS for Inhibitors of human tyrosyl-DNA phosphodiesterase 1 (TDP1): qHTS in cells in absence of CPT; DT40 Tdp1-/- hTDP1 cells, no CPT, ATP luminescence, 48 h; Potency, µM (top dose mostly 46.2 µM), inactives show at the top dose activity change, negative = growth inhibition, hits mostly inhibitors; 15% of 420,000 active; AID 686978, 2013; note: potency is the fitted concentration of half-maximal effect; nearly all actives have a fitted effect of over 55% in size
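Growth kinetics read by CellTiter-Glo luminescence after ≥48 hr at 37 °C. Cells: DT40 Tdp1-/- stably carrying human TDP1, 400 per well, compound exposure in the absence of CPT (DMSO vehicle).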
Numbers without * were called inactive; ? = inconclusive; . = no result given; ! = not active in a repeat. Unless noted, calls come from the whole dose curve; as a rule, active = well fitted curve in the direction sought with a large enough effect; inconclusive = small, poorly fitted or top-dose-only effect, or another doubt; inactive = no such curve, though single readings can be large; an effect the other way counts as inactive or inconclusive. % is set by controls: 0 for no effect and ±100 for the full control effect.

SMILES	Gal4-VP16 FLuc	ELG1 DNA repair	IL-1B inflam inh	DT40 TDP1 CPT	RORg inh	TDP1 cell noCPT
Cc1ccc(CN2CCC[C@]3(N[C@H](c4ccc(C)cc4)[C@@H]4C(=O)N(C)C(=O)[C@@H]43)C2=O)cc1	.	.	-13.2	?	.	?
COCc1cc(C)nc(N/N=C/c2ccc(-c3ccc(Cl)cc3[N+](=O)[O-])o2)c1C#N	13.0%	-7.9%	20.9	-11.8%	?	-6.4%
COc1ccc(N/C(=C/[N+](=O)[O-])SC)cc1	-0.8%	-2.8%	-56.9*	5.4%	-3.6%	-10.3%
O=C1CN(C(=O)Cn2ncc(Cl)c(Cl)c2=O)c2ccccc2N1	?	?	-105.7*	7.31µM*	11.2µM*	8.2µM*
CC(=O)CSc1nc(-c2ccccc2)[nH]c1S(=O)(=O)c1ccc(C)cc1	.	.	.	?	.	3.26µM*
O=C(O)C1CCCCC1C(=O)Nc1cccc2ccccc12 (stereo not given)	-3.7%	11.6%	33.9	16.4µM*	-27.7%	8.2µM*
CCOc1ccc(Oc2ccc(S(=O)(=O)N3CCOCC3)cc2NC(=O)C2=COCCO2)cc1	.	?	-3.1	?	.	23.1µM*
Nc1nccc(-c2ccc(-n3cccc3)cc2)n1	-11.4%	?	11.8	1.3%	21.7%	12.5%
CCn1c(=O)c2c(cnn2C)c2ccccc21	-3.4%	?	-5.4	7.31µM*	-8.7%	?
COc1ccc(C)cc1NC(=O)c1sc2nc(C)nc(N3CCOCC3)c2c1C	0.5%	?	15.3	5.5%	-12.5%	?
COc1ccc(C(=O)Nn2c(C)nc3ccccc3c2=O)c(OC)c1	-8.8%	-4.9%	-3.7	8.6%	5.9%	-5.1%
Cc1nc(N2CCOCC2)c2nc(-c3ccccc3)n(CCN3CCCC3)c2n1	1.9%	.	.	.	-4.9%	.
CCCC(=O)Nc1ccc2nc(SCC(=O)Nc3ccc(N4CCOCC4)c(Cl)c3)sc2c1	-10.0%	?	-50.3*	-82.0%	41.8%	16.4µM*
O=C(Nc1ccccc1N1CCCCC1)c1ccc(F)cc1	8.6%	-0.7%	22.8	?	0.4%	?
O=C(Nc1cc(S(=O)(=O)N2CCOCC2)ccc1N1CCOCC1)c1ccc(Cl)nc1	-1.2%	-5.0%	66.3	?	6.5%	-21.3%
O=C(CN1CCOCC1)N/N=C/c1c(O)ccc2ccccc12	1.41µM*	?	59.6	7.31µM*	?	9.2µM*
CCN1C(=O)[C@H]2[C@@H](c3ccc(C(F)(F)F)cc3)N[C@]3(CCCN(Cc4ccc(OC)cc4)C3=O)[C@H]2C1=O	.	.	2.7	20.6µM*	.	10.3µM*
O=C(CCS(=O)(=O)c1nc(-c2cccs2)cc(C(F)(F)F)n1)Nc1cccc(O)c1	.	.	.	2.31µM*	.	5.17µM*
COc1cn(CC(=O)Nc2cc(C)cc(C)c2)c(CN2CCCCC2)cc1=O	.	.	.	4.2%	.	-19.2%
COc1ccc(C(C#N)N2CCC(c3ccccc3)=N2)cc1 (stereo not given)	29.2%	0.0%	-89.9*	?	9.6%	?
O=C(O)Cc1ccc(NC(=O)c2cnccn2)cc1	?	10.6%	6.6	1.1%	11.2µM*	-21.7%
CCc1ccc(C(=O)C[n+]2cccc3cc(OC)ccc32)cc1	-14.2%	-10.4%	?	2.91µM*	29.4%	3.26µM*
CCCCCC1NC(=O)NC1CCCCCC(=O)O (stereo not given)	5.5%	11.8%	1.9	-0.5%	-5.2%	-4.9%
O=C(c1ccncc1)N1CCC2(CC1)CN(Cc1cc(C(F)(F)F)cc(C(F)(F)F)c1)C2	6.2%	.	.	?	1.6%	-7.3%

Source: PubChem BioAssay
